PubChem BioAssay (NCI)
This is part of a sample that, as a whole, favours compounds with a hit. Of some 79,000 tested, about 15% had one in any assay. Active and inactive are the calls of the source. Rule as the data show it: active = growth inhibition above about 70%; inactive = the rest.

Experiments:
[1] = NCI Yeast Anticancer Drug Screen. Data for the mec2-1 strain (AID 157); details: S. cerevisiae mec2-1 strain, active compounds read high
Outline: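 Using mec2-1 yeast: add compound, measure growth, express inhibition versus vehicle-treated cultures.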

[2] = NCI Yeast Anticancer Drug Screen. Data for the rad14 strain (AID 159);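 also: 0% = growth of vehicle-treated control cultures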; details: S. cerevisiae rad14 strain growth inhibition, active compounds read high
Outline: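 Test compounds were applied to a repair-deficient yeast strain. Its growth was then compared with that of cultures given vehicle alone, and inhibition was expressed relative to those controls.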

[3] = NCI Yeast Anticancer Drug Screen. Data for the sgs1 mgt1 strain (AID 161);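 also: 0% = growth of cultures given vehicle only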; details: S. cerevisiae sgs1 mgt1 strain, active compounds read high
Outline: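 Growth of a repair-deficient yeast mutant was monitored after compound treatment and expressed as inhibition relative to vehicle-treated cultures.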

[4] = NCI Yeast Anticancer Drug Screen. Data for the CLN2oe strain (AID 163);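 also: 0% = growth of vehicle-only control cultures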; details: S. cerevisiae CLN2oe strain, active compounds read high
Outline: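 Whole-cell yeast growth assay. A strain engineered for altered cell-cycle control received compound, and inhibition relative to vehicle-treated cultures was recorded.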

[5] = NCI Yeast Anticancer Drug Screen. Data for the cln2 rad14 strain (AID 165);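 also: 0% = growth equal to vehicle treated cultures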; details: S. cerevisiae cln2 rad14 strain, active compounds read high
Outline: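 Yeast strain cln2 rad14, bearing defects in cell cycle control and DNA repair, serves as the test system; values reflect growth inhibition compared with vehicle.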

[6] = NCI Yeast Anticancer Drug Screen. Data for the bub3 strain (AID 167); details: S. cerevisiae bub3 mutant strain, active compounds read high
Outline: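 Yeast carrying a defined mutation is treated with each compound, and growth is compared with that of vehicle-exposed cells to give inhibition.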

[7] = NCI Yeast Anticancer Drug Screen. Data for the wt2 strain (AID 169);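 also: 0% = growth of vehicle-treated yeast cultures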; details: S. cerevisiae wt2 strain growth inhibition, active compounds read high
Outline: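 Treated yeast vs. vehicle-treated yeast: growth inhibition determined.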

[8] = NCI Yeast Anticancer Drug Screen. Data for the sgs1 strain (AID 173);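 also: 0% = growth of vehicle-only control cultures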; details: S. cerevisiae sgs1 mutant, active compounds read high
Outline: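 A genetically defined yeast mutant is incubated with the test compound, and its growth is compared to that of the same strain given vehicle.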

[9] = NCI Yeast Anticancer Drug Screen. Data for the mlh1 rad18 strain (AID 175); details: S. cerevisiae mlh1 rad18 strain growth inhibition, active compounds read high
Outline: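 Steps: expose repair-defective yeast to compound; measure growth; express inhibition against vehicle-treated controls.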

[10] = NCI Yeast Anticancer Drug Screen. Data for the rad18 strain (AID 177); details: S. cerevisiae rad18 mutant growth inhibition, active compounds read high
Outline: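 Measured value is growth inhibition of a yeast strain bearing a DNA repair alteration, referenced to vehicle-treated cells.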

[11] = NCI Yeast Anticancer Drug Screen. Data for the rad52 strain (AID 147);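 also: 0% = growth of vehicle-treated control cultures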; details: S. cerevisiae rad52 mutant growth inhibition, active compounds read high
Outline: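 Here a repair-compromised yeast strain receives each compound; its growth is then quantified and normalised to vehicle-only controls.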

[12] = NCI Yeast Anticancer Drug Screen. Data for the rad50EPP+ strain (AID 151);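 also: 0% = growth of vehicle-treated control cultures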; details: S. cerevisiae rad50 mutant strain, active compounds read high
Outline: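 Read-out is yeast growth inhibition relative to vehicle; cells used were the rad50EPP+ strain.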

[13] = NCI Yeast Anticancer Drug Screen. Data for the mgt1 strain (AID 153); details: S. cerevisiae mgt1 mutant growth inhibition, active compounds read high
Outline: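 Measured: inhibition of mgt1 yeast growth by compound, normalized to vehicle-treated cultures.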

[14] = NCI Yeast Anticancer Drug Screen. Data for the rad50 strain (AID 155);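 also: 0% = growth of vehicle-only cultures of the same strain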; details: S. cerevisiae rad50 strain growth inhibition, active compounds read high
Outline: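 Genetically altered yeast (DNA repair pathway); compound treatment; growth inhibition vs vehicle ctrl.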

[15] = NCI Yeast Anticancer Drug Screen. Data for the wt1 strain (AID 149);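 also: 0% = growth of vehicle-treated wt1 cultures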; details: S. cerevisiae wt1 strain (SPY 50644) growth inhibition, active compounds read high
Outline: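 wt1 yeast, compound-treated; % growth inhibition vs vehicle control.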

[16] = NCI Yeast Anticancer Drug Screen. Data for the mlh1 strain (AID 171);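 also: 0% = growth of vehicle-treated control cultures of the same strain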; details: S. cerevisiae mlh1 strain growth inhibition, active compounds read high
Outline: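 A yeast strain with a defined genetic lesion serves as the test organism. Cultures receive compound or vehicle, and growth is measured.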

[17] = at 5.0 µM (retest, dose inferred, filed as 0.5)
[18] = at 50.0 µM (retest, dose inferred, filed as 5.0)

Measured: growth inhibition

O=C(C#Cc1ccccc1)/C=C/c1ccccc1
active: [1]; at 100.0 µM 96% | [2]; at 33.0 µM 82% | [2]; at 100.0 µM 96% | [3]; [18] 79% | [3]; at 50.0 µM 70.2% | [4]; at 100.0 µM 93% | [5]; at 50.0 µM 87.7% | [6]; at 33.0 µM 78% | [6]; at 50.0 µM 79.7% | [6]; at 100.0 µM 96% | [7]; at 33.0 µM 91% | [7]; at 100.0 µM 97% | [8]; at 33.0 µM 97% | [8]; at 100.0 µM 95% | [9]; [18] 72% | [9]; at 50.0 µM 77% | [10]; at 33.0 µM 81% | [10]; at 100.0 µM 95%
inactive: [2]; at 1.2 µM -1% | [2]; at 3.7 µM 12% | [2]; at 11.0 µM 10% | [3]; [17] -53% | [4]; at 1.2 µM -7% | [4]; at 3.7 µM -7% | [4]; at 11.0 µM -2% | [4]; at 33.0 µM 14% | [5]; [17] -46% | [5]; [18] -23% | [6]; at 1.2 µM -2% | [6]; at 3.7 µM -1% | [6]; [17] -65% | [6]; at 11.0 µM 7% | [6]; [18] 53% | [7]; at 1.2 µM -21% | [7]; at 3.7 µM -5% | [7]; at 11.0 µM 13% | [8]; at 1.2 µM -4% | [8]; at 3.7 µM 2% | [8]; at 11.0 µM 24% | [9]; [17] -140% | [10]; at 1.2 µM -5% | [10]; at 3.7 µM 4% | [10]; at 11.0 µM 13%

CC(=O)CCC1=C(C)C(=O)C(=O)C(C)=C1O
active: [11]; at 100.0 µM 91% | [13]; at 100.0 µM 80% | [14]; at 100.0 µM 89% | [1]; at 100.0 µM 83% | [2]; at 100.0 µM 85% | [4]; at 100.0 µM 74% | [6]; at 50.0 µM 75% | [6]; at 100.0 µM 89% | [7]; at 100.0 µM 94% | [8]; at 100.0 µM 91% | [10]; at 100.0 µM 90%
inactive: [11]; at 1.2 µM -2% | [11]; at 3.7 µM -3% | [11]; at 11.0 µM -4% | [11]; at 33.0 µM 20% | [12]; at 1.2 µM -2% | [12]; at 3.7 µM -1% | [12]; at 11.0 µM 0% | [12]; at 33.0 µM 7% | [12]; at 100.0 µM 16% | [13]; at 1.2 µM -17% | [13]; at 3.7 µM 0% | [13]; at 11.0 µM 4% | [13]; at 33.0 µM 8% | [14]; at 1.2 µM 0% | [14]; at 3.7 µM 9% | [14]; [17] -6% | [14]; at 11.0 µM 14% | [14]; at 33.0 µM 34% | [14]; [18] 42% | [14]; at 50.0 µM 7.5% | [1]; at 1.2 µM -3% | [1]; at 3.7 µM -6% | [1]; [17] -4% | [1]; at 11.0 µM -9% | [1]; at 33.0 µM 13% | [1]; [18] 12% | [1]; at 50.0 µM 34.7% | [2]; at 1.2 µM -2% | [2]; at 3.7 µM -1% | [2]; at 11.0 µM 5% | [2]; at 33.0 µM 27% | [3]; [17] 6% | [3]; [18] 25% | [3]; at 50.0 µM 39% | [4]; at 1.2 µM 1% | [4]; at 3.7 µM 7% | [4]; at 11.0 µM 7% | [4]; at 33.0 µM 20% | [5]; [17] -6% | [5]; [18] 16% | [5]; at 50.0 µM 14.1% | [6]; at 1.2 µM -5% | [6]; at 3.7 µM -16% | [6]; [17] -14% | [6]; at 11.0 µM 6% | [6]; at 33.0 µM 17% | [6]; [18] 15% | [7]; at 1.2 µM -3% | [7]; at 3.7 µM -3% | [7]; at 11.0 µM -1% | [7]; at 33.0 µM 23% | [8]; at 1.2 µM -3% | [8]; at 3.7 µM -6% | [8]; at 11.0 µM -2% | [8]; at 33.0 µM 22% | [9]; [17] -28% | [9]; [18] 46% | [9]; at 50.0 µM 20.4% | [10]; at 1.2 µM -4% | [10]; at 3.7 µM -7% | [10]; at 11.0 µM -3% | [10]; at 33.0 µM 14%

CC(C)=CCC/C(C)=C/CN1C(=O)C=CC1=O
inactive: [15]; at 1.2 µM 2% | [15]; at 3.7 µM 29% | [12]; at 1.2 µM 57% | [13]; at 1.2 µM -3% | [13]; at 3.7 µM 18% | [14]; at 1.2 µM 7% | [14]; at 3.7 µM 42% | [14]; [17] 13% | [1]; at 1.2 µM -3% | [1]; at 3.7 µM 17% | [1]; [17] -16% | [2]; at 1.2 µM 14% | [2]; at 3.7 µM 53% | [3]; [17] 36% | [4]; at 1.2 µM -13% | [4]; at 3.7 µM 5% | [5]; [17] -29% | [6]; at 1.2 µM 10% | [6]; at 3.7 µM 37% | [6]; [17] -24% | [7]; at 1.2 µM 24% | [16]; at 1.2 µM -8% | [16]; at 3.7 µM 15% | [8]; at 1.2 µM 20% | [8]; at 3.7 µM 48% | [9]; [17] 69% | [10]; at 1.2 µM 4% | [10]; at 3.7 µM 32%
active: [15]; at 11.0 µM 100% | [15]; at 33.0 µM 100% | [15]; at 100.0 µM 99% | [12]; at 3.7 µM 86% | [12]; at 11.0 µM 99% | [12]; at 33.0 µM 99% | [12]; at 100.0 µM 99% | [13]; at 11.0 µM 100% | [13]; at 33.0 µM 100% | [13]; at 100.0 µM 100% | [14]; at 11.0 µM 99% | [14]; at 33.0 µM 99% | [14]; [18] 98% | [14]; at 50.0 µM 99.7% | [14]; at 100.0 µM 99% | [1]; at 11.0 µM 99% | [1]; at 33.0 µM 100% | [1]; [18] 99% | [1]; at 50.0 µM 99.7% | [1]; at 100.0 µM 100% | [2]; at 11.0 µM 100% | [2]; at 33.0 µM 100% | [2]; at 100.0 µM 100% | [3]; [18] 99% | [3]; at 50.0 µM 99.5% | [4]; at 11.0 µM 81% | [4]; at 33.0 µM 99% | [4]; at 100.0 µM 99% | [5]; [18] 99% | [5]; at 50.0 µM 99.3% | [6]; at 11.0 µM 99% | [6]; at 33.0 µM 99% | [6]; [18] 99% | [6]; at 50.0 µM 99.4% | [6]; at 100.0 µM 99% | [7]; at 3.7 µM 76% | [7]; at 11.0 µM 100% | [7]; at 33.0 µM 99% | [7]; at 100.0 µM 99% | [16]; at 11.0 µM 98% | [16]; at 33.0 µM 99% | [16]; at 100.0 µM 99% | [8]; at 11.0 µM 99% | [8]; at 33.0 µM 100% | [8]; at 100.0 µM 99% | [9]; [18] 98% | [9]; at 50.0 µM 99.3% | [10]; at 11.0 µM 99% | [10]; at 33.0 µM 99% | [10]; at 100.0 µM 99%
